From PubChem BioAssay AID2685 (National Center for Advancing Translational Sciences (NCATS), 2010)
In all, about 320,000 compounds went through this assay and about 2,100 (0.66%) were called active. Roughly 53% stayed inconclusive and do not appear here. Calls come from the whole dose curve; as a rule, active = well fitted inhibition curve with a large enough effect in the signal ratio, with a control signal flat (not every such curve was filed as active); inconclusive = small, poorly fitted or top-dose-only effect, or effect the other way, or a change in a side signal; inactive = flat fitted curve, though single readings scatter; the % refers to the signal ratio. Only a selection was taken, and actives are over-represented in it overall.

experiment: qHTS Assay for Lipid Storage Modulators in Drosophila S3 Cells; settings: BODIPY lipid droplet fluorescence, 18-24 h, cells fed with added oleic acid; cell number change: measured here: cell count max response; series mostly up to 46.1 µM; lipid storage change, negative = inhibition: at the top concentration;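 for cell number change: cells counted by Cell Tracker Red CMTPX staining in the red channel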; for lipid storage change, negative = inhibition: % is set by controls: 0 for no effect and ±100 for the full control effect
Outline: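 Laser-scanning cytometry quantifies lipid droplet accumulation (500–530 nm total intensity; droplet/cell object ratio) in oleic acid-fed (400 uM added) Drosophila S3 cells treated with a concentration series. 20 uM Triacsin C defined 100% inhibition.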
Potency is the fitted concentration of half-maximal effect.

Row | Compound | lipid storage change, negative = inhibition | cell number change | outcome | Potency
1 | COc1ccc(C(=O)N/N=C(\C)CC(=O)Nc2ccc3c(c2)OCCO3)c(OC)c1 | – | 14.3% | inactive | –
2 | CC(=O)NC(c1ccc(C(C)C)cc1)c1ccc2cccnc2c1O (configuration not stated) | – | – | inactive | –
3 | COc1cc(NC(=S)NCc2ccco2)cc(OC)c1OC | 7.9% (inactive) | -1.1% | – | –
4 | COC(=O)c1c(NC(=O)c2ccccc2OC)sc(C(=O)N2CCOCC2)c1C | – | 4.76% | inactive | –
5 | COc1ccc(NS(=O)(=O)c2ccc(C)c(C(=O)N(C)Cc3ccc(OC)cc3OC)c2)cc1 | -11.3% [at 0.0737 µM] (inactive) | – | – | –
6 | CC(=O)c1ccc(N2CCN(C(=O)C(=O)c3cn(CC(=O)N4CCCCCC4)c4ccccc34)CC2)cc1 | – | -13.1% | – | 16.4 µM (active)
7 | O=[N+]([O-])c1ccc2c(c1)c1ccccc1n2CCO | -5.42% (inactive) | 0.129% | – | –
8 | CC(=C\c1ccccc1)/C=C1/SC(=S)N(CCC(=O)O)C1=O | -4.15% (inactive) | 5.93% | – | –
9 | O=C(NC(Cc1ccccc1)C(=O)O)/C(=C\c1ccccc1)NC(=O)c1ccco1 (configuration not stated) | – | -6.67% | inactive | –
10 | CC1(C)CC(=O)C(C=NCCN2CCN(CCc3ccccc3)CC2)=C(O)C1 | 1.55% (inactive) | – | – | –
11 | N/C(=N\OC(=O)c1cccnc1)c1ccccc1Cl | -0.604% (inactive) | -1.5% | – | –
12 | CC(=O)Nc1ccc2c(c1)nc(CCN1CCN(c3ccccn3)CC1)n2C | 25.6% (inactive) | -2.13% | – | –
13 | O=C(NCc1ccco1)C1CCCN1C(=O)Nc1cccc(Cl)c1 (configuration not stated) | 10.9% (inactive) | 3.19% | – | –
14 | CC(=O)Nc1ccc(OCC(=O)N2CCC(Cc3ccccc3)CC2)cc1 | -0.754% (inactive) | -1.18% | – | –
15 | CCc1ccc(N2CC(C(=O)Nc3nccs3)CC2=O)cc1 (configuration not stated) | 12.6% (inactive) | -0.507% | – | –
16 | O=C(Nc1nc2c(Cl)cccc2s1)c1ccc([N+](=O)[O-])o1 | – | -16.1% | – | 11.6 µM (active)
17 | Cc1c(CNC(=O)C2CC2)c(-n2cccc2)n(Cc2ccccc2)c1C | 12.7% (inactive) | 18.9% | – | –
18 | CCOc1ccc2nc(CN3CCN(Cc4ccsc4)C(CCO)C3)ccc2c1 (configuration not stated) | -13.8% (inactive) | 3.37% | – | –
19 | CCCOc1ccc(/C=N/Nc2ccc(C(=O)O)cc2)c(OCCC)c1 | 15.7% (inactive) | 9.43% | – | –
20 | O=S1(=O)c2ccccc2Nc2ccccc21 | -5.34% (inactive) | 5.2% | – | –

Row | Compound | lipid storage change, negative = inhibition | cell number change | outcome | Potency
21 | Cc1ccc(C)n1NC(=O)c1ccccc1 | – | 1.97% | inactive | –
22 | O=C(O)CNS(=O)(=O)Cc1ccccc1 | 5.11% (inactive) | 2.83% | – | –
23 | COCCNC(=O)CN1CCC(NC(=O)c2ccco2)CC1 | 6.44% (inactive) | -1.29% | – | –
24 | CC1(C)N=C(/C=N/O)CN1O | – | 1.43% | – | 6.51 µM (active)
25 | Cc1cccc(NC(=O)C2CCCN2C(=O)Oc2ccccc2)c1 (configuration not stated) | -0.0768% (inactive) | -1.72% | – | –
26 | CCN(C(=O)CCN1C(=O)/C(=C/c2ccccc2)SC1=S)C1CCS(=O)(=O)C1 (configuration not stated) | – | -2.83% | – | 18.4 µM (active)
27 | Cc1cccc(C)c1OCC(=O)N/N=C/c1ccncc1 | 15.6% (inactive) | 1.08% | – | –
28 | Cc1ccc(C(=O)NC2CCS(=O)(=O)C2)cc1S(=O)(=O)N1CCOCC1 (configuration not stated) | -7.04% (inactive) | 10.2% | – | –
29 | CCc1cccc(NC(=O)CCCn2nc(CC)n3c(cc4occc43)c2=O)c1 | – | -27.3% | – | 20.6 µM (active)
30 | Clc1ccccc1-c1ncnc2ccc(Br)cc12 | – | -18.5% | inactive | –
31 | CCN=C1S/C(=C\c2ccc(Sc3ccc(Cl)cc3)o2)C(=O)N1CC | 21.1% (inactive) | -1.66% | – | –
32 | COc1ccccc1N(/N=C1\Sc2ccccc2C1=O)C(C)=O | – | 3.61% | – | 16.4 µM (active)
33 | Cc1n[nH]c(C)c1S(=O)(=O)N1CCc2ccccc2C1 | – | 24.8% | inactive | –
34 | COc1cc2c(cc1OC)C(c1ccc([N+](=O)[O-])cc1)NC(=O)C2 (configuration not stated) | – | -4.67% | – | 6.51 µM (active)
35 | COc1ccc(CCNC(=O)/C=C/c2ccc(OC)c(S(=O)(=O)N3CCOCC3)c2)cc1 | -3.03% (inactive) | 7.46% | – | –
36 | O=C(Nc1ccccc1)N(CCN1CCOCC1)Cc1cccc(Cl)c1 | 16.6% (inactive) | -10.2% | – | –
37 | COc1ccc(C(=O)COC(=O)CNC(=O)c2ccc(OC)cc2)cc1 | 8.54% (inactive) | – | – | –
38 | Cc1cc(C)c(S(=O)(=O)N2CCN(C(=O)N3CCOCC3)CC2)c(C)c1 | – | -4.21% | – | 3.66 µM (active)
39 | CC1CCN(C(=O)C2CCN(c3ncnc4c3nc3n4CCCCC3)CC2)CC1 | – | -15% | – | 3.66 µM (active)
40 | CCN(c1ccccc1)S(=O)(=O)c1cc2c(cc1C)n(C)c(=O)c(=O)n2C | – | -9.51% | – | 8.2 µM (active)

Row | Compound | lipid storage change, negative = inhibition | cell number change | outcome | Potency
41 | Cn1c(-c2ccc(F)cc2)cnc1NCc1ccc(F)cc1F | -14.7% (inactive) | 25.6% | – | –
42 | COc1ccc(/C=N\NC(=O)COc2ccc(Cl)cc2Cl)c(C(=O)O)c1OC | 3.57% (inactive) | 11.7% | – | –
43 | CC(=O)Nc1ccccc1NC(=O)C/C(C)=N/NC(=O)C1CCCCC1 | – | -3.17% | inactive | –
44 | C=CCOC(=O)C1=C(C)NC(=O)NC1c1cc2c(cc1Br)OCO2 (configuration not stated) | -3.77% (inactive) | -17.1% | – | –
45 | COc1ccc(NC(=O)C2CCCN2S(=O)(=O)c2ccc(F)cc2)cc1 (configuration not stated) | -17.7% [at 9.22 µM] (inactive) | -1.12% | – | –
46 | CCNC(=O)C(=O)Nc1cc2c3c(c1)CCN3C(=O)CC2 | – | -2.95% | – | 6.51 µM (active)
47 | O=C(Nc1ccccn1)c1sc2cccc(F)c2c1Cl | 1.57% (inactive) | 9.28% | – | –
48 | O=C1CN(C(=O)COC(=O)Cc2ccsc2)c2ccccc2N1 | 3.29% (inactive) | 4.09% | – | –
49 | c1ccc(-c2cncnc2)cc1 | – | -19.5% | inactive | –
50 | Cc1occc1C(=O)N1CCN(S(C)(=O)=O)CC1 | 1.26% (inactive) | 15.2% | – | –
51 | CCCc1cc(=O)oc2cc(OCC(=O)N3C[C@H]4C[C@@H](C3)c3cccc(=O)n3C4)c(Cl)cc12 | -2.74% (inactive) | 3.02% | – | –
52 | CSc1ccc(NC(=O)N2CCN(c3nc4ccccc4s3)CC2)cc1 | – | – | inactive | –
53 | COc1ccc2c(c1)C(=O)N1[C@H]3c4cc(C)ccc4OC[C@@H]3[C@H](c3ccccc3)[C@]1(C)C(=O)N2 | – | 11.4% | inactive | –
54 | CCOc1ccc(NC(=O)NC(C)c2ccc3c(c2)OCO3)cc1 (configuration not stated) | 15.4% (inactive) | -0.862% | – | –
55 | CCOc1cc(/C=C(\C#N)c2nc3ccccc3[nH]2)ccc1OC(C)C(=O)O (configuration not stated) | 3.1% (inactive) | 5.37% | – | –
56 | CC(=O)c1nn(-c2ccccc2)cc1C(=O)c1cccc(Br)c1 | 18.9% (inactive) | -13.3% | – | –
57 | CC(=O)c1ccc(S(=O)(=O)N2CCN(CC(=O)Nc3ccc(Cl)c([N+](=O)[O-])c3)CC2)cc1 | – | -15.2% | – | 29.1 µM (active)
58 | CC(=O)N1N=C(c2ccccc2OC(=O)/C=C/c2ccccc2)CC1c1ccccc1 (configuration not stated) | -2.65% (inactive) | – | – | –
59 | NC(=O)c1ccc(NC(=O)CSc2nnc(-c3ccccn3)n2N)cc1 | 0.594% (inactive) | 1.07% | – | –
